Holding throughout (test): NCI-60 one-dose screen, 48 h (100 = growth as untreated, 0 = no growth, -100 = all killed)
Test [1] has as its system A549/ATCC NSCLC. Conditions: 10 µM unless noted.
The test system of test [2] is COLO 205 colon. Conditions: 10 µM.
Test [3] has as its system MALME-3M melanoma. To be noted: 10 µM unless noted.
Test [4] relates to RXF 393 renal. To be noted: 10 µM unless noted.
Test [5] concerns UACC-257 melanoma. Conditions: 10 µM unless noted.
For test [6], the system named is HT29 colon. Conditions: 10 µM unless noted.
Test [7] deals with U251 CNS. Conditions: 10 µM unless noted.
Test [8] has as its system SK-MEL-2 melanoma. To be noted: 10 µM unless noted.
For test [9], the system named is UO-31 renal. Conditions: 10 µM unless noted.
Test [10] relates to CAKI-1 renal. Conditions: 10 µM unless noted.
The test system of test [11] is A498 renal. Conditions: 10 µM unless noted.
The subject of test [12] is HL-60(TB) leukemia. Conditions: 10 µM unless noted.
The subject of test [13] is OVCAR-8 ovarian. To be noted: 10 µM unless noted.
Test [14] concerns OVCAR-4 ovarian. To be noted: 10 µM unless noted.
The subject of test [15] is SK-OV-3 ovarian. Conditions: 10 µM unless noted.
The test system of test [16] is HS 578T breast. Conditions: 10 µM unless noted.
The subject of test [17] is T-47D breast. To be noted: 10 µM unless noted.
Test [18] has as its system BT-549 breast. Conditions: 10 µM.
Test [19] concerns MDA-MB-435 melanoma. To be noted: 10 µM unless noted.
Test [20] has as its system SN12C renal. Conditions: 10 µM unless noted.

This is an account of results in PubChem BioAssay (NCI).

This is part of a sample that, as a whole, favours compounds with a hit. Of some 83,000 tested, about 20% had one in any assay.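 For each line, cells grew in 96-well plates with the test compound present at a single concentration for 48 hours.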 Unmarked numbers belong to inactive results. Active and inactive are the calls of the source. How the source made its calls: active means growth percent below 10; inactive means the rest.

Consider `CC(=O)[O][Hg][c]1nc2c(c(=O)n(C)c(=O)n2C)n1C`, for which the growth in test [1] was 102%; in test [2], 113%; in [3], 49.8%; in test [4] it was 97.6%; in test [5] it was 98%; in test [6], 95.6%. In addition, the growth in test [7] is 88.3%; in test [8] it was 98.6%; in test [9], 104%; in [10], 83.5%; in [11], 125%; in test [12], 104%. Also, the growth is 95.2% in test [13]; 95.1% in [14]; 115% in test [15]; 105% in test [16]; 88.8% in [17]; 111% in [18]. Further, the growth in [19] is 92.4%.
On to `CCOc1cc(C=C(C#N)C#N)cc(Br)c1O`, for which the growth in test [1] is 102%; in test [2] it was 103%; in [3], 106%; in test [4], 121%; in test [5], 107%; in [6], 92.5%. Moreover, the growth in test [7] is 96.5%; in test [8], 102%; in [20], 106%; in test [9], 88.9%; in test [10], 92.7%; in test [11], 96.4%. The growth in test [13] is 102%; in [14] it was 103%; in test [15], 116%; in test [16], 107%; in [17], 98.5%; in [18] it was 99.1%. Also, the growth in test [19] is 101%.
For the compound `Cc1cc(NC(=O)CCc2ccc(N3C(N)=NC(N)=NC3(C)C)cc2)ccc1S(=O)(=O)F`, the growth is 36% in test [2]; 32.3% in test [3]; 24.7% in test [6]; 24.2% in test [7]; -21.1% (active) in test [8]; 32.8% in test [20]. Further, the growth in [9] is 101%; in test [10] it was 34.2%; in test [11] it was 59.8%; in test [12], 13.3%; in test [13] it was 40.9%; in test [14] it was 62.1%. The growth in test [15] was 67.3%; in test [16] it was 74.7%; in [17] it was 75.1%; in [19], 32%.
As for `C[As](=O)(O)c1ccc(C(=O)O)cc1`, the growth is 106% in test [1]; 115% in test [2]; 112% in [3]; 95.9% in test [4]; 102% in [5]; 108% in test [6]. Besides, the growth in test [7] is 89.5%; in test [8] it was 99.9%; in test [20], 107%; in [9], 93.2%; in [10], 120%; in test [11], 96.3%. For the same compound, the growth is 102% in test [12]; 101% in test [13]; 113% in test [14]; 106% in test [15]; 113% in test [16]; 110% in [17]. In addition, the growth in [18] was 117%; in test [19] it was 98.4%.
Turning to `CC(C)[C@]12O[C@H]1[C@@H]1O[C@]13[C@]1(O[C@H]1C[C@H]1C4=C(CC[C@@]13C)C(=O)OC4)[C@@H]2OC(=O)OC(C)(C)C`, the growth in test [1] was 16.7%; in test [3], -35.6% (active); in [4], -52.2% (active); in test [5] it was -7.48% (active); in test [6], 1.27% (active); in test [7] it was 15.5%. The growth in [8] is -55.3% (active); in [20], 20%; in test [9] it was 1.21% (active); in [10], -49.8% (active); in test [11], -36.6% (active); in test [12], -15.7% (active). Further, the growth in test [13] is 16.8%; in [14], 29.3%; in test [15] it was 43.6%; in [16], -6.44% (active); in test [17], 23.8%; in test [18] it was -12.2% (active). Besides, the growth in [19] is -73.6% (active).
Regarding `O=C1NC(=O)C(O)(C2(O)C(=O)NC(=O)NC2=O)C(=O)N1`, the growth is 79.9% in [2]; 57.9% in [3]; 104% in test [6]; 99.9% in test [7]; 77.5% in test [8]; 92.3% in test [20]. Further, the growth in [9] was 86.1%; in test [10], 104%; in [11] it was 89.1%; in [12] it was 85.9%; in [13], 109%; in [14] it was 108%. Also, the growth was 111% in [15], 99% in [16], 101% in test [17] and 108% in test [19].
Take `O=C(O)C1[O][Sb][O]C1C(=O)O` (configuration not stated): the growth is 103% in test [1]; 109% in test [2]; 86.8% in [3]; 116% in [4]; 98.2% in test [5]; 104% in [6]. Besides, the growth in test [7] is 102%; in [8], 96.5%; in test [20], 104%; in test [9], 90.7%; in test [10], 118%; in test [11], 116%. The growth in test [12] is 91.1%; in test [14], 99.2%; in test [15], 102%; in test [16] it was 101%; in test [17] it was 89.3%; in [18], 84.6%. The growth in test [19] was 105%.
Regarding `C=CCc1ccc(OC(=O)Cc2ccccc2)c(OC)c1`, the growth in test [1] was 104%; in test [2] it was 103%; in test [3], 86.8%; in [4] it was 110%; in test [5] it was 120%; in test [6], 115%. In addition, the growth is 99.3% in [7]; 80.6% in [8]; 99.5% in [20]; 77.1% in test [9]; 95.2% in test [10]; 97.4% in [11]. Besides, the growth in test [13] is 109%; in test [14] it was 102%; in [15], 94.2%; in test [16] it was 114%; in [17], 106%; in [18] it was 106%. Further, in test [19], the growth is 107%.
